Measurements reported in PubChem BioAssay.

system: XIP peptide (Xip251-270); test: compounds binding XIP fragment 251-270 – biochemical, small-molecule microarray, fluorescence 635/667 nm, 0.5 µg/mL protein, primary screen (AID 1183); conditions: fluorescence 635 nm, higher = more signal

SMILES	composite z-score
C=CCNC(=O)[C@H]1[C@@H]2C(=O)O[C@@H](c3ccccc3)[C@@H](c3ccccc3)N2[C@@H](c2ccccc2OCCO)[C@]12C(=O)N(C(=O)OCCOC)c1ccc(C#CCNC(N)=O)cc12	0.822
O=C1c2ccccc2[C@](Cc2ccccc2I)(C(=O)NCC(F)(F)F)[C@H](c2ccc(CO)cc2)N1Cc1ccccc1C(F)(F)F	0.188
Cc1ccc(N2C(=O)c3ccccc3[C@@H](C(=O)NCC(F)(F)F)[C@@H]2c2ccc(CO)cc2)nc1	-0.138
[N-]=[N+]=NCc1ccccc1C[C@@]1(C(=O)N2CCOCC2)N=C(c2ccc(OCCCO)cc2)O[C@@H]1c1ccccc1N=[N+]=[N-]	0.711
C=C(CCCC)/C(=C/C[C@@H](OC(=O)c1ccncc1)c1cccc(OCCO)c1)c1cc(C(=O)OC)ccc1OC	0.74
C=C(CCCC)C(=O)CC[C@@H](OC(C)=O)c1ccccc1OCCO	-1.02
CCOC(=O)C1=CC[C@@H](c2ccc(-c3ccc(OCc4ccccc4)cc3)c(OC)c2)N(S(=O)(=O)c2ccc(C)cc2)[C@H]1c1ccccc1	0.6
CC(C)[C@H]1NC(=O)[C@@]23C(=O)N[C@@H](Cc4ccccc4)C2[C@H](C)[C@@]2(C)O[C@H]2C3/C=C/C/C=C\CNC(=O)[C@H](C)NC1=O (some centres undefined)	-0.791
CC(=O)NCCCC[C@@H]1NC(=O)[C@H]2C[C@@H](C(=O)NCCCCCCN(C)C)[C@@H](c3cccc(OCCO)c3)N2C1=O	0.882
C/C(=N\O)C(=O)NCCCCCNC(=O)OCc1ccccc1	0.58
COCCOC(=O)N1C(=O)[C@@]2(c3cc(C#CC4=CCCCC4)ccc31)[C@H](C(=O)NC[C@H](O)c1ccccc1)[C@H]1C(=O)O[C@H](c3ccccc3)[C@H](c3ccccc3)N1[C@@H]2c1ccc(OCCO)cc1	0.612
COCCOC(=O)N1C(=O)[C@@]2(c3cc(C#CC4(O)CCCCCC4)ccc31)[C@H](C(=O)N1CCCCCCC1)[C@H]1C(=O)O[C@H](c3ccccc3)[C@H](c3ccccc3)N1[C@@H]2c1ccc(O)cc1	0.683
C=C(COC)/C(=C/C[C@@H](OC(C)=O)c1cccc(OCCO)c1)c1cc(C(=O)OC)ccc1OC	-0.5
C=CCC(OC(C)=O)[C@@H]1[C@@H](N(Cc2ccc(-c3cccc(C(F)(F)F)c3)o2)C(=O)Cc2ccc(F)cc2)c2cc(OCCCO)ccc2N1C(=O)c1ccc(-c2ccccc2)cc1 (some centres undefined)	-0.829
CC(C)[Si]1(C(C)C)O[C@@H](c2ccccc2)c2cc(C3CC3)nc(-c3ccc(Oc4ccccc4)cc3)c21	-0.736
Cc1ccc([C@@H]2CC=C(C(=O)O)[C@H](c3ccccc3)N2S(=O)(=O)c2ccc(C)cc2)cc1	0.909
CCOC(=O)C[C@H]1[C@H](OC(=O)c2ccccc2-c2ccccc2)[C@@H](NC(=O)C2CCCCC2)c2cc(OCCCO)ccc2N1C(=O)c1ccccc1	0.0325
Cc1ccc(S[C@]2(C(=O)NCCCN(C)C)CC(=O)N(Cc3ccccc3)[C@@H]2c2ccc(CO)cc2I)cc1	0.119
CCCC=C(CCC)[C@@H](NC(=O)c1ccc(C(F)(F)F)cc1)c1ccccc1	0.144
NC(=O)NCC#Cc1ccc2c(c1)[C@]1(C(=O)N2)[C@H](c2ccccc2OCCO)N2[C@H](c3ccccc3)[C@H](c3ccccc3)OC(=O)[C@H]2[C@@H]1C(=O)N1CCN(c2ncccn2)CC1	0.763
C=C(CCCC)/C(=C/C[C@H](OC(=O)c1ccncc1)c1cccc(OCCO)c1)c1cc(C(=O)OC)ccc1OC	0.305
CN1CCC(CCCO)=CC1C1CC1 (centres undefined)	-0.5
COc1ccc([Si](C)(C)[C@H]2[C@H](CC(=O)N(CCO)Cc3ccccc3)O[C@@]3(C(=O)N(C)c4ccccc43)[C@@H]2C)cc1	0.369
CN1C2C=C(c3ccc(CO)cc3)C(C3C(=O)N(C(N)=O)C(=O)C32)C1c1cccs1 (centres undefined)	0.92
O=C/C=C/c1ccccc1Cl	-0.264
COCCOC(=O)N1C(=O)[C@@]2(c3cc(C#CCCO)ccc31)[C@H](C(=O)N1CCCCCCC1)[C@H]1C(=O)O[C@H](c3ccccc3)[C@H](c3ccccc3)N1[C@@H]2c1ccc(O)cc1	0.63
C=C(/C(=C/C[C@@H](OC(=O)c1ccncc1)c1ccc(CO)o1)c1cnc2ccccc2c1)C(C)C	0.766
COc1ccc(C(O)C2C=CC3C(=O)N(C)C(=O)C3N2N2CCCCC2)cc1OCc1ccccc1 (centres undefined)	0.582
COC(=O)[C@@]1(Cc2ccc(OC)cc2)[C@H]2c3cc(C(=O)N(C)C)n(CCc4ccc(OC)c(Br)c4)c3C[C@H]2CN1C(=O)c1ccccc1	0.351
